# Test results reported in PubChem BioAssay (NCATS).
# A number with no mark means an inactive call. Results filed as inconclusive are left out. Entries that show only a call come without a potency. Calls of active or inactive are those of the source. Calls come from the whole dose curve; as a rule, active = well fitted curve in the direction sought with a large enough effect; inconclusive = small, poorly fitted or top-dose-only effect, or another doubt; inactive = no such curve, though single readings can be large; an effect the other way counts as inactive or inconclusive.
# Tests used:
# [1] = molecular target: Glutathione peroxidase 1 (Homo sapiens) (UniProt P07203); experiment: Primary qHTS Assay for Inhibitors of Recombinant Selenoprotein Glutathione Peroxidase 1 (GPX1) (AID 1845191); note: nearly all actives have a fitted effect of over 65% in size; note: potency is the fitted concentration of half-maximal effect
# How it was run: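 10 nM GPX1 + cpd, 30 min RT; start w/ 1 mM GSH, 0.5 mM cumene hydroperoxide, 0.5 mM NADPH, 100 nM GR, 0.01% BSA; buffer 50 mM Tris-HCl pH 7.5, 2 mM EDTA, 150 mM NaCl; Fl 340/450, 0 & 15 min.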
# [2] = molecular target: Phospholipid hydroperoxide glutathione peroxidase GPX4 (Homo sapiens) (UniProt P36969); experiment: Primary qHTS Assay for Inhibitors of Recombinant Selenoprotein Glutathione Peroxidase 4 (GPX4) (AID 1845192); note: nearly all actives have a fitted effect of over 65% in size; note: potency is the fitted concentration of half-maximal effect; for activity change, negative = inhibition: series mostly up to about 50 µM
# How it was run: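 NADPH consumption, followed by fluorescence at 340/450 nm between 0 and 15 min, reports GPX4 activity via coupled glutathione reductase (100 nM). Enzyme 200 nM was pre-exposed to compound 30 min; 0.5 mM cumene hydroperoxide and 1 mM GSH served as substrates.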
# [3] = HepG2 viability counterscreen (readout 2: ATP content) against the NCATS DSHEA and TCM libraries (AID 1794840);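 note: HepG2 cells exposed to substances for about 24 h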
# How it was run: (§1)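 Readout 1: cellular protease activity, GF-AFC substrate (25 uM final, 30 min, fluorescence 380/510 nm). Readout 2: ATP content by CellTiter-Glo luminescence after 30 min at RT. Both follow ~24 h exposure of HepG2 cells (1,000/well) to substances.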
# [4] = HepG2 viability counterscreen (readout 1: protease activity) against the NCATS DSHEA and TCM libraries (AID 1794841);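 note: cells exposed to compounds for about 24 h before the protease read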
# How it was run: as §1
# [5] = molecular target: Luciferin 4-monooxygenase (Photinus pyralis) (UniProt P08659); experiment: Primary firefly luciferase (FLuc) qHTS assay for identification of artifact compounds. (AID 1845220); note: nearly all actives have a fitted effect of over 60% in size
# How it was run: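 Compounds sat 15 min at room temperature with 10 uM luciferin and 10 uM ATP (pH 7.6 Tris acetate). Firefly luciferase (10 nM final) was then added, and luminescence was read 5 min later. Data normalized to no-enzyme and DMSO controls were Hill-fitted.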
# [6] = tested on: Nanoluciferase (engineered Oplophorus gracilirostris luciferase); experiment: Primary Nanoluciferase (NLuc) qHTS assay for identification of artifact compounds. (AID 1845222); note: series mostly up to about 54 µM
# How it was run: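 Luminescence from secreted NLuc (filtered, 1:55-diluted S16 cell medium) read 5 min after Nano-Glo substrate; compounds preincubated 15 min, RT. Hill fits of inhibition normalized to DMSO and no-enzyme.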
# [7] = molecular target: Cytochrome P450 2C9 (Homo sapiens) (UniProt P11712); experiment: qHTS for inhibitors of CYP2C9 against the NCATS DSHEA and TCM libraries (AID 1919973); note: potency is the fitted concentration of half-maximal effect;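 for activity change, negative = inhibition: luminogenic pro-luciferin CYP2C9 substrate turned into luciferin with NADPH regeneration; series mostly up to about 34 µM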
# How it was run: (§2)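 Light output from converted D-luciferin reports remaining CYP activity. Compounds preincubate with enzyme and substrate for 15 min; NADPH regeneration (1x final) runs the reaction for 30-45 min.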
# [8] = molecular target: Cytochrome P450 2C19 (Homo sapiens) (UniProt P33261); experiment: qHTS for inhibitors of CYP2C19 against the NCATS DSHEA and TCM libraries (AID 1919974);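 note: luminescence from luciferin released by CYP2C19 oxidation of a pro-luciferin substrate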; note: potency is the fitted concentration of half-maximal effect
# How it was run: as §2
# [9] = KB-3-1 P-gp reporter qHTS against the NCATS DSHEA and TCM libraries (AID 1919975)
# How it was run: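 Cell viability by CellTiter-Glo luminescence following ~72 h compound exposure (concentration-response). Uses parental, non-P-gp-overexpressing KB-3-1 line, 500 cells/well in DMEM/10% FBS, attached ~4 h before dosing.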
# [10] = molecular target: Cytochrome P450 1A2 (Homo sapiens) (UniProt P05177); experiment: qHTS for inhibitors of CYPIA2 against the NCATS DSHEA and TCM libraries (AID 1919976); note: potency is the fitted concentration of half-maximal effect;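 for activity change, negative = inhibition: light from luciferin formed by CYP1A2 from a pro-luciferin substrate; series mostly up to about 37 µM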
# How it was run: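 In this quantitative HTS, inhibition of recombinant human CYP1A2 was measured as loss of luciferin-derived luminescence. Turnover ran 30-45 min at RT after NADPH regeneration solution was added.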
# [11] = qHTS Counterscreen for compound interference against the NCATS DSHEA and TCM libraries (AID 1919978); details: firefly luciferase detection reagent interference, luminescence;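 note: compounds preincubated with 1 µM D-luciferin or buffer before detection reagent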
# How it was run: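 With 1 uM D-luciferin or phosphate buffer only, compounds at final 19.5 nM–39.8 uM were incubated for 15 min at room temperature. Luciferase detection reagent was then added, and luminescence was measured after a further 30 min at room temperature.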
# [12] = Dual reporter qHTS for agonist of Pregnane X Receptor (hPXR) against the NCATS DSHEA and TCM libraries: Fluorescence readout (AID 1920058)
# How it was run: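 Measures viability of the PXR reporter HepG2 line by protease-substrate fluorescence (405/540 nm), taken 1 h after CellTiter-Fluor addition. Substances are tested as concentration series over a ~24 h exposure, with rifampicin as agonist control.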
# [13] = molecular target: Nuclear receptor subfamily 1 group I member 2 (Homo sapiens) (UniProt O75469); experiment: Dual reporter qHTS for antagonist of Pregnane X Receptor (hPXR) against the NCATS DSHEA and TCM libraries: Luminescence Readout (AID 1920060);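 note: HepG2 cells carrying hPXR luciferase reporter stimulated with rifampicin at 2 µM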
# How it was run: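 HepG2 hPXR-Luc, 2000 cells/well, charcoal-stripped FBS medium; 5 h attach; RIF 2 uM final; 24 h 37C/5% CO2; CellTiter-Fluor 1 h, fluor 405/540; ONE-Glo 30 min RT, lum.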
# [14] = molecular target: Nuclear receptor subfamily 1 group I member 3 (Homo sapiens) (UniProt Q14994); experiment: Primary qHTS for agonist of constitutive androstane receptor (CAR) against the NCATS DSHEA and TCM libraries (AID 1794839);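 note: HepG2 cells expressing human CAR with a CYP2B6 reporter plus PK11195 antagonist; luciferase reporter luminescence read with ONE-Glo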
# How it was run: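 Agonist mode in presence of hCAR antagonist PK11195 (0.75 µM final): test substances, 24 h, 37 °C, on HepG2-CYP2B6-hCAR cells. Same-well readouts: fluorescence viability, then ONE-Glo luminescence; CITCO as reference agonist.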
# [15] = molecular target: Cytochrome P450 3A4 (Homo sapiens) (UniProt P08684); experiment: qHTS for inhibitors of CYP3A4 against the NCATS DSHEA and TCM libraries (AID 1919971);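 note: inhibition lowers luminescence from luciferin made by CYP3A4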
# How it was run: as §2
# [16] = molecular target: Cytochrome P450 2D6 (Homo sapiens) (UniProt P10635); experiment: qHTS for inhibitors of CYP2D6 against the NCATS DSHEA and TCM libraries (AID 1919972)
# How it was run: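 Steps: enzyme plus luciferin substrate dispensed; test substances pinned; 15 min RT; 1x NADPH regenerating solution added, 30–45 min RT protected from light; detection reagent, 30 min RT; luminescence measured. Minus-enzyme wells as background.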
# [17] = molecular target: Nuclear receptor subfamily 1 group I member 2 (Homo sapiens) (UniProt O75469); experiment: Dual reporter qHTS for agonist of Pregnane X Receptor (hPXR) against the NCATS DSHEA and TCM libraries: Luminescence readout (AID 1920059)
# How it was run: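 Luminescent PXR reporter read (ONE-Glo) after a CellTiter-Fluor viability read, following 24 h, 37C treatment of HepG2 cells stably carrying hPXR-Luc.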
# [18] = Primary fluorescence-based thiol-reactive (MSTI) qHTS assay for identification of artifact compounds. (AID 1845221);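 note: series mostly up to about 54 µM; thiol-reactive compounds lower the probe fluorescence signal; nearly all actives have a fitted effect of over 65% in size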
# How it was run: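 Probe: MSTI 4 uM, PBS pH 7.4, 2% DMSO. Incubation 1 h, RT, light-protected. Readout fluorescence 525/598 nm.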
# [19] = Primary redox qHTS assay for identification of artifact compounds. (AID 1845223)
# How it was run: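 Amplex Red (25 uM) and HRP (250 mU/mL) in HBSS, with compounds for 15 min, then 250 uM DTT for 30 min, room temperature, dark. Fluorescence 525/598 nm read; normalized to DMSO and 10 uM DA3003; Hill fit.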
# [20] = molecular target: Metallo-beta-lactamase type 2 (Klebsiella pneumoniae) (UniProt C7C422); experiment: qHTS to identify inhibitors of the New Delhi Metallo-beta-lactamase (NDM): assay validation screen against the NCATS LOPAC Collection (AID 1794843);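 note: nitrocefin turnover by NDM-1 measured as 485 nm absorbance at plateau; series mostly up to about 38 µM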
# How it was run: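 Enzyme 2 nM final, 50 mM HEPES pH 7.0, 1 uM ZnSO4, 0.01% Tween20; cpds in DMSO, preincub w/ enzyme; + nitrocefin (50 uM stock); A485 at plateau; no-enzyme column as blank.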
# Chain of Cytochrome P450 2C19 (Homo sapiens) (P33261 whole entry, looked up): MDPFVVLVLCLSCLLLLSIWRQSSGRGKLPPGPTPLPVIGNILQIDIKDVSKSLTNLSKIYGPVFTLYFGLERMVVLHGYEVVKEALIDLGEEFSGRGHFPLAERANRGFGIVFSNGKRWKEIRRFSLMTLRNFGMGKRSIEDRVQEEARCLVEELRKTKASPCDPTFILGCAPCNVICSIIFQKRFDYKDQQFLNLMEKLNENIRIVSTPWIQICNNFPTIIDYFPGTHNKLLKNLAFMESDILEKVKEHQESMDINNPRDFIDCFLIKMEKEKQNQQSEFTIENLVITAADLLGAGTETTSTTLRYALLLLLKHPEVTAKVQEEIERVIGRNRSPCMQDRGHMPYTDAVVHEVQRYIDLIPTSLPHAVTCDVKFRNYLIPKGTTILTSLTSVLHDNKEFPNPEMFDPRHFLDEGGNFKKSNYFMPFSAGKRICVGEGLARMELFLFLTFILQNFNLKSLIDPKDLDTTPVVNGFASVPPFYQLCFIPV
# Chain of Glutathione peroxidase 1 (Homo sapiens) (P07203 whole entry, looked up): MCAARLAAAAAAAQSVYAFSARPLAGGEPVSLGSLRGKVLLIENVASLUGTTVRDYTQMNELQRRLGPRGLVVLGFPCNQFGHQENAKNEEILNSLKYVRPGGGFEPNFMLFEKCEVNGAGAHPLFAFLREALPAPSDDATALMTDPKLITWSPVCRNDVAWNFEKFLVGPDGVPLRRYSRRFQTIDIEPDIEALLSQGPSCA
# Chain of Cytochrome P450 1A2 (Homo sapiens) (P05177 whole entry, looked up): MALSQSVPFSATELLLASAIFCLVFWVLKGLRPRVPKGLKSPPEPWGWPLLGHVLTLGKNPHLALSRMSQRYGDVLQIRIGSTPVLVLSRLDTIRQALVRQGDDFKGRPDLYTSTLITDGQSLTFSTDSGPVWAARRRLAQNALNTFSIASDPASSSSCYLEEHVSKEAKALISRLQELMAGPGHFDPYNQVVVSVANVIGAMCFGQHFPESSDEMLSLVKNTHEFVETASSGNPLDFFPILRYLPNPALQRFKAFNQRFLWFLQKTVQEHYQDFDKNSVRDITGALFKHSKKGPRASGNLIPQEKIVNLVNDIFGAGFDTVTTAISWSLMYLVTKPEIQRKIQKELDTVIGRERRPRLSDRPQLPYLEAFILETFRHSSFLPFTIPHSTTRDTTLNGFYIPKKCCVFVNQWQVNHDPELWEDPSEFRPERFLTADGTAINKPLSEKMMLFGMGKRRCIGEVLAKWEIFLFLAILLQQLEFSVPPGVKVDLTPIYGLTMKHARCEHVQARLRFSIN
# Chain of Cytochrome P450 2C9 (Homo sapiens) (P11712 whole entry, looked up): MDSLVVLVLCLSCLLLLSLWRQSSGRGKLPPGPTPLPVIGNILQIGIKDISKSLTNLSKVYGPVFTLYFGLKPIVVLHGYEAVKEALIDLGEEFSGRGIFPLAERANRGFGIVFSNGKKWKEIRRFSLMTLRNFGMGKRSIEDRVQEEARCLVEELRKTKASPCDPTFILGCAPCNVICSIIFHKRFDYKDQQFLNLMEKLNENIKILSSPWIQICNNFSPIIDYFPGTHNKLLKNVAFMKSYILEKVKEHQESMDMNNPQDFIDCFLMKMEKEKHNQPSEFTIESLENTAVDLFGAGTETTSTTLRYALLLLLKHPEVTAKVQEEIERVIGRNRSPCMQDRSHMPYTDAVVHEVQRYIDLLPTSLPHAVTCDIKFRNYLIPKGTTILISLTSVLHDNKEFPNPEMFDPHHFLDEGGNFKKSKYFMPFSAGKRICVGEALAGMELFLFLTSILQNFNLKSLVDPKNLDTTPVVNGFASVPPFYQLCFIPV
# Chain of Phospholipid hydroperoxide glutathione peroxidase GPX4 (Homo sapiens) (P36969 whole entry, looked up): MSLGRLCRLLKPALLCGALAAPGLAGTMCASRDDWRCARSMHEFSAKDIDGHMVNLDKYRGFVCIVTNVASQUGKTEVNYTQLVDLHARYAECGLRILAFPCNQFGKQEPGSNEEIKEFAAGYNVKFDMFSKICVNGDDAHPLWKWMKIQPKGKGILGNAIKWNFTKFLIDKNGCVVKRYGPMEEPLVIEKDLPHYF
# Chain of Cytochrome P450 2D6 (Homo sapiens) (P10635 whole entry, looked up): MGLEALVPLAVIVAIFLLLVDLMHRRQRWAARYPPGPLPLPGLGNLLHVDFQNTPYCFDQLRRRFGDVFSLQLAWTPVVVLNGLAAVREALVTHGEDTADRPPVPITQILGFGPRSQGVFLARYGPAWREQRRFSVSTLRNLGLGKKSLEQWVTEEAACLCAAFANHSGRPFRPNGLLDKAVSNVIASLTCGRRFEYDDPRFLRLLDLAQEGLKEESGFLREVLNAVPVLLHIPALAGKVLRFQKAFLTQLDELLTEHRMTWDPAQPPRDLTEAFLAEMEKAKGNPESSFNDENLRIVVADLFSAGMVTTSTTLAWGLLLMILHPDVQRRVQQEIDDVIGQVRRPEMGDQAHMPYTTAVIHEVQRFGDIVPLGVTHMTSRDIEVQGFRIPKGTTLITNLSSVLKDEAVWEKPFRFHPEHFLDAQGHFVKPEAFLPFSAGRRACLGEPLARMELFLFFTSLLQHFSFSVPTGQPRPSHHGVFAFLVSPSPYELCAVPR
# Chain of Nuclear receptor subfamily 1 group I member 2 (Homo sapiens) (O75469 whole entry, looked up): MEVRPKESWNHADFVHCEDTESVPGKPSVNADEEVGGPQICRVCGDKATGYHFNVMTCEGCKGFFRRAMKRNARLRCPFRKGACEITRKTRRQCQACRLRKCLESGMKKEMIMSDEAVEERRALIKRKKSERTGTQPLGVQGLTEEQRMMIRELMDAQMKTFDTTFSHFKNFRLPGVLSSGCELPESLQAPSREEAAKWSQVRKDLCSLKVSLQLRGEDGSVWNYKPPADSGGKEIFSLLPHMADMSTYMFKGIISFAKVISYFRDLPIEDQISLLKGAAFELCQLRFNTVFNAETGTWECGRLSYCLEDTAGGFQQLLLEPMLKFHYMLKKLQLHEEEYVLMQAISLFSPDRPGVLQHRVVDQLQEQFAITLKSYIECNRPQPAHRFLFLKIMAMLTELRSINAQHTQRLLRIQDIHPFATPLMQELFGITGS
# Chain of Nuclear receptor subfamily 1 group I member 3 (Homo sapiens) (Q14994 whole entry, looked up): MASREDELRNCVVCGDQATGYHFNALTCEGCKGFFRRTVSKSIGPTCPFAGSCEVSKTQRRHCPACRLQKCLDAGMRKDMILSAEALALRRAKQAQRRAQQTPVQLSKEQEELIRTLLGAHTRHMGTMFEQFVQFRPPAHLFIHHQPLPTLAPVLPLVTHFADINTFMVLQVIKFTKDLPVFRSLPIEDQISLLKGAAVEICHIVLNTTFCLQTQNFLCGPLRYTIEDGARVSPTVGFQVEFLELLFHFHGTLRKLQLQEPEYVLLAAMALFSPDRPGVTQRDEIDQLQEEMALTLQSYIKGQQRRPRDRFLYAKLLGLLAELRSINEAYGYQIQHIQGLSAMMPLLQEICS
# Chain of Cytochrome P450 3A4 (Homo sapiens) (P08684 whole entry, looked up): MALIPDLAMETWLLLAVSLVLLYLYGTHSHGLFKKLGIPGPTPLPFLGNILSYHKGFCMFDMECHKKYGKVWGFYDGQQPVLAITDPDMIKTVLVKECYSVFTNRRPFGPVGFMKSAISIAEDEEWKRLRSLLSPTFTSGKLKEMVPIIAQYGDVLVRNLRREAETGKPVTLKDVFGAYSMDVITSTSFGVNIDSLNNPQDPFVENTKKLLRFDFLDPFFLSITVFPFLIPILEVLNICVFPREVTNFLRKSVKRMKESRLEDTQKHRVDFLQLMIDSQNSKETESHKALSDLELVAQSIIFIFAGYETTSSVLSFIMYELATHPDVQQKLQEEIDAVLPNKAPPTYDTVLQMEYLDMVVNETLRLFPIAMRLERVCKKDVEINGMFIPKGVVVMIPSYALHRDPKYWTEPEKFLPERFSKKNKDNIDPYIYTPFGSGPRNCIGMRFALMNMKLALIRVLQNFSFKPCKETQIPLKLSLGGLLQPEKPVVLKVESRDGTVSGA
# Chain of Metallo-beta-lactamase type 2 (Klebsiella pneumoniae) (C7C422 whole entry, looked up): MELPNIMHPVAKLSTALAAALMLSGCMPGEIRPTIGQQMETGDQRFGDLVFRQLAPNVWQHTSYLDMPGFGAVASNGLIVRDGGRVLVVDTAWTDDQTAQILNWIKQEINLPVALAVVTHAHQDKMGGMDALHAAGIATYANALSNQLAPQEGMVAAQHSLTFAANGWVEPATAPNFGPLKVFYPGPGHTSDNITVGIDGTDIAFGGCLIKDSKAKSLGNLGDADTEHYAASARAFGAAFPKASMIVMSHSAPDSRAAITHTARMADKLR
smiles,measurement,setting,value
CCCCCCCCCCCCCCCC(=O)OCCC1CCN(CCCN2c3ccccc3Sc3ccc(S(=O)(=O)N(C)C)cc32)CC1,Potency,[1],inactive
same,Potency,[2],inactive
CC(=O)C1=C(O)C=C2Oc3c(C(C)=O)c(O)c(C)c(O)c3[C@]2(C)C1=O,outcome,[3],inactive
same,outcome,[4],inactive
same,Potency,[1],inactive
same,Potency,[2],inactive
same,Potency,[5],inactive
same,Potency,[6],inactive
same,Potency,[7],4.47 µM (active)
same,Potency,[8],3.98 µM (active)
same,outcome,[9],inactive
same,Potency,[10],7.94 µM (active)
same,max response,[11],-5.05%
same,outcome,[12],inactive
same,outcome,[13],inactive
C=C1CC2C3CCC4=CC(=O)C=C[C@]4(C)[C@@]3(F)[C@@H](O)C[C@]2(C)[C@@]1(O)C(=O)COC(C)=O (some centres not stated),Potency,[1],inactive
same,Potency,[2],inactive
CCC(C)(C)OC(=O)N[C@@H](Cc1c[nH]c2ccccc12)C(=O)N[C@@H](CCSC)C(=O)N[C@@H](CC(=O)O)C(=O)N[C@@H](Cc1ccccc1)C(N)=O,Potency,[1],inactive
Cc1cc(Nc2ccccc2C(=O)O)ccc1Cl,Potency,[1],inactive
CC1=C(C(=O)OCCN(Cc2ccccc2)c2ccccc2)C(c2cccc([N+](=O)[O-])c2)C(P2(=O)OCC(C)(C)CO2)=C(C)N1 (configuration not stated),Potency,[1],inactive
CO[C@H]1[C@@H](O)[C@H](N)[C@@H](O[C@H]2O[C@H]([C@H](C)N)CC[C@H]2N)[C@H](O)[C@@H]1N(C)C(=O)CN,Potency,[1],inactive
same,Potency,[2],inactive
O=C(O)CC(O)(CC(=O)O)C(=O)O,outcome,[14],inactive
same,outcome,[3],inactive
same,outcome,[4],inactive
same,Potency,[1],inactive
same,Potency,[2],inactive
same,outcome,[15],inactive
same,outcome,[16],inactive
same,Potency,[7],inactive
same,Potency,[8],inactive
same,outcome,[9],inactive
same,Potency,[10],inactive
same,max response,[11],-0.506%
same,outcome,[12],inactive
same,outcome,[17],inactive
CN1C(=O)c2sccc2N(C)c2nc(Nc3ccc(S(N)(=O)=O)cc3)ncc21,Potency,[1],inactive
CC(CN1c2ccccc2Sc2ccc(S(=O)(=O)N(C)C)cc21)N(C)C (configuration not stated),Potency,[1],inactive
CC1(C)S[C@@H]2[C@H](NC(=O)[C@H](N)c3ccccc3)C(=O)N2[C@H]1C(=O)OCOC(=O)[C@@H]1N2C(=O)C[C@H]2S(=O)(=O)C1(C)C,Potency,[1],inactive
C=C1[C@H]2CC[C@H](C(=O)O)[C@@]23CC[C@H](C3)C1(C)C,outcome,[14],inactive
same,outcome,[3],inactive
same,outcome,[4],inactive
same,Potency,[1],inactive
same,Potency,[2],inactive
same,Potency,[18],inactive
same,Potency,[19],inactive
same,outcome,[16],inactive
same,Potency,[7],inactive
same,Potency,[8],inactive
same,outcome,[9],inactive
same,Potency,[10],inactive
same,max response,[11],1.56%
same,outcome,[12],inactive
same,outcome,[17],inactive
same,outcome,[13],inactive
CCCCCCCCCCCCCCCCCC(=O)[O][Al],"activity, negative = inhibition",[1],-27.3% [at 4.49 µM]
same,"activity change, negative = inhibition",[2],-12.8% [at 4.52 µM]
C=Cc1ccccc1,Potency,[1],inactive
same,Potency,[2],inactive
N#Cc1ccnc(Nc2cc(C3CCN(C4COC4)CC3)cc(N3CCC(F)(F)C3)n2)c1,Potency,[1],inactive
CCC(C)C(C(=O)OCC[N+](C)(CC)CC)c1ccccc1 (configuration not stated),Potency,[1],inactive
same,Potency,[2],inactive
CCCOc1ccc2nc(NC(=O)OC)sc2c1,Potency,[1],inactive
same,Potency,[2],inactive
O=[N+]([O-])c1ccc(Oc2ccc(N=C=S)cc2)cc1,Potency,[1],inactive
CCCCc1cc2c(=O)c(C(=O)OC)c[nH]c2cc1OCc1ccccc1,Potency,[1],inactive
same,Potency,[2],inactive
OCC(O)COc1ccc(Cl)cc1 (configuration not stated),Potency,[1],inactive
same,Potency,[2],inactive
NCCCC[C@H](NC(=O)[C@@H]1CCCN1C(=O)[C@@H]1CSSC[C@H](N)C(=O)N[C@@H](Cc2ccccc2)C(=O)N[C@@H](Cc2ccccc2)C(=O)N[C@@H](CCC(N)=O)C(=O)N[C@@H](CC(N)=O)C(=O)N1)C(=O)NCC(N)=O,Potency,[1],inactive
Cn1nnnc1SCC1=C(C(=O)O)N2C(=O)[C@@H](NC(=O)[C@H](OC=O)c3ccccc3)[C@H]2SC1,Potency,[1],9.04 µM (active)
CN[C@H]1CC[C@@H](c2ccc(Cl)c(Cl)c2)c2ccccc21,outcome,[20],inactive
same,Potency,[1],inactive
same,Potency,[2],inactive
Cc1cc(-n2c(=O)[nH]c(=O)n(C)c2=O)ccc1Oc1ccc(S(=O)(=O)C(F)(F)F)cc1,Potency,[1],inactive
CC#CCC(C)[C@H](O)/C=C/[C@@H]1[C@H]2C/C(=C/CCCC(=O)O)C[C@H]2C[C@H]1O (some centres not stated),Potency,[1],inactive
same,Potency,[2],inactive
CN1CC(O)c2cc(N=NC(N)=O)c(O)cc21 (configuration not stated),Potency,[1],inactive
same,Potency,[2],inactive
CCCCCCCCCC(=O)O,outcome,[3],inactive
same,outcome,[4],inactive
same,Potency,[1],inactive
same,Potency,[2],inactive
same,outcome,[15],inactive
same,outcome,[16],inactive
same,Potency,[7],inactive
same,Potency,[8],inactive
same,outcome,[9],inactive
same,Potency,[10],inactive
same,max response,[11],-0.481%
same,outcome,[12],inactive
same,outcome,[17],inactive
same,outcome,[13],inactive
O=P(O)(O)C(Sc1ccc(Cl)cc1)P(=O)(O)O,"activity, negative = inhibition",[1],3.51% [at 0.4 µM]
same,outcome,[2],inactive [at 0.409 µM]
CCCCCCCCCCCCCCCC(=O)O[C@@H]1CC(C)=C(/C=C/C(C)=C/C=C/C(C)=C/C=C/C=C(C)/C=C/C=C(C)/C=C/C2=C(C)C[C@@H](OC(=O)CCCCCCCCCCCCCCC)CC2(C)C)C(C)(C)C1,Potency,[1],inactive
same,Potency,[2],1.26 µM (active)
